Records with an inconclusive call do not appear. Where a call stands in place of a potency, no number is given. Calls of active or inactive are those of the source. Calls come from the whole dose curve; as a rule, active = well fitted cell-killing curve with a large enough effect in the repeat runs; inconclusive = weak or mixed curves, or effect the other way; inactive = no such curve, though single readings can be large or run the other way.
Potency is the fitted concentration of half-maximal effect.

This test is described as follows: qHTS assay to identify small molecule antagonists of the retinoid-related orphan receptor gamma (ROR-gamma) signaling pathway - cell viability counter screen (AID 1159520). Note: nearly all actives have a fitted effect of over 50% in size. As to conditions: Tet-on RORgamma CHO cells viability, ATP luminescence, 16 h; series mostly up to 92.4 µM. The source says: U.S. Tox21 Program National Center for Advancing Translational Sciences [NCATS] NIH Chemical Genomics Center [NCGC] U.S. Environmental Protection Agency [EPA] National Institutes of Environmental Health Sciences [NIEHS] National Toxicology Program [NTP] U.S. Food and Drug Administration [FDA] Tox21 Assay Overview: Nuclear steroid hormone receptors are involved in many biological processes including inflammatory responses, cell proliferation, and apoptosis. Environmental factors or compounds disrupting these nuclear receptor pathways and gene expression may promote susceptibility to immunotoxicants and autoimmune diseases. One important group of these expression factors are the retinoid-related orphan receptors. To assess compounds that may interfere with the retinoid-related orphan receptor gamma (ROR-gamma) transcription factor, a cell-based luciferase assay was used. The CHO cell-based assay utilizes a TET-inducible ROR expression factor and ROR response element-LUC reporter gene. Reporter gene activity was induced using Doxycycline Hyclate and measured after 16 hr incubation. Tet-on ROR gamma CHO cells were used to screen against the Tox21 10K compound library for cytotoxicity by measuring the viability of the cells based on the quantitation of the ATP.
Tox21 Assay Protocol Summary: Tet-on ROR gamma CHO cells were dispensed at 1,000 cells in 4 uL of culture medium per well into white wall/solid bottom 1536-well plates using a Multidrop Combi (Thermo Scientific, Waltham, MA) dispenser. Following incubation at 37 C and 5% CO2 for 4 hr, 23 nL of compounds dissolved in DMSO, positive controls or DMSO only were transferred by a Pintool station (Kalypsys, San Diego, CA) and after 2 hr incubation at 37 C, one ul of 1 uM (final concentration) of Doxycycline Hyclate was added to all the wells by using a Flying Reagent Dispenser (FRD) (Aurora Discovery, San Diego, CA). After 16 hr incubation at 37 C and 5% CO2, 5 uL of CellTiter-Glo reagent (Promega Corporation, Madison, WI) was added to each assay plate using FRD. After 30 min incubation at room temperature, luminescence was quantified on a ViewLux plate reader (Perkin Elmer, Waltham, MA).
Consider `CCCCCCCCCCCC(=O)[O][Sn]([CH2]CCC)([CH2]CCC)[O]C(=O)CCCCCCCCCCC`, for which the Potency is 13.3 µM (active). For `O=C(NCCCN1CCOCC1)c1ccc(Cl)cc1` the value was “inactive”; for `CC(=O)OCC(=O)[C@@]12OC(C)(C)O[C@@H]1C[C@H]1[C@@H]3C[C@H](F)C4=CC(=O)C=C[C@]4(C)[C@@]3(F)[C@@H](O)C[C@@]12C`, “inactive”; for `CCC(C(=O)OCCOCCN(CC)CC)c1ccccc1` (stereo not given), “inactive”. The entry for `COc1ccc(CCC(=O)c2c(O)cc(O[C@@H]3O[C@H](CO)[C@@H](O)[C@H](O)[C@H]3O[C@@H]3O[C@@H](C)[C@H](O)[C@@H](O)[C@H]3O)cc2O)cc1O` is “inactive”; for `CC(C)C(OC(=O)c1ccccc1)C(C)(C)COC(=O)c1ccccc1` (stereo not given) it is “inactive”. The entry for `CCCCCC=CCC=CCCCCCCCC(=O)OCC` is “inactive”. `CSc1ccc(Oc2ccc(S(N)(=O)=O)cc2CN(C)C)cc1C`: the Potency result was “inactive”. For `CCCCCCCC/C=C\CCCCCCCC(=O)OC(CO)CO`, the Potency entry was “inactive”. For `N#C/C(=C1\SCC(c2ccccc2Cl)S1)n1ccnc1` (stereo not given) the value was “inactive”; for `O=C(O)Cc1ccc(-c2ccccc2)cc1`, “inactive”; for `C=C(C)C(=O)OCCOC(=O)CC(C)=O`, “inactive”. For `O=C(CCCCCCC(=O)Nc1ccccc1)NO` the value was 7.5 µM (active); for `CNCCCC1c2ccccc2C=Cc2ccccc21`, “inactive”. The entry for `CC(N)CN` (stereo not given) is “inactive”. Take `CN(C)C(=O)Nc1ccc(Oc2ccc(Cl)cc2)cc1`: the Potency result was “inactive”. For `COCC(O)CO` (stereo not given) the value was “inactive”; for `CN1CCN(CCCN2c3ccccc3Sc3ccc(S(=O)(=O)N(C)C)cc32)CC1`, “inactive”. With `O=C(O)c1c(O)c(-c2ccccc2)nc2ccccc12`, the Potency entry is “inactive”. The entry for `CNC(=S)NC` is “inactive”; for `COC(OC)(C(=O)c1ccccc1)c1ccccc1` it is “inactive”. Take `CCOC(=O)OCC`: the Potency entry was “inactive”. For the compound `COC(=O)Nc1nc2ccc(C(=O)c3cccs3)cc2[nH]1`, the Potency entry was “inactive”. `CC1=CC(=O)CC(C)(C)C1(O)/C=C/C(C)=C\C(=O)O` (stereo not given): the Potency entry was “inactive”. For `CC1CC(O)CC(C)(C)C1` (stereo not given) the value was “inactive”; for `CCc1cccc(N(C)C(N)=Nc2cccc3ccccc23)c1`, “inactive”. For `COC(=O)CC(=O)C(C)(C)C` the value was “inactive”; for `CC1(C)O[C@@H]2C[C@H]3[C@@H]4CCC5=CC(=O)C=C[C@]5(C)[C@H]4[C@@H](O)C[C@]3(C)[C@]2(C(=O)CO)O1`, “inactive”; for `O=C1OCCN1/N=C/c1ccc([N+](=O)[O-])o1`, “inactive”.

For `CC#N`, the Potency result is “inactive”. Consider `CNC(=O)N(c1ccccc1)c1ccccc1`, for which the Potency entry is “inactive”. For `COc1ccc([C@@H]2Sc3ccccc3NC(=O)[C@@H]2O)cc1` the value was “inactive”. For `CC(C)(O)c1ccccc1CC[C@@H](SCC1(CC(=O)O)CC1)c1cccc(/C=C/c2ccc3ccc(Cl)cc3n2)c1` the value was “inactive”; for `CCC(C)(O)CCC=C(C)C` (stereo not given), “inactive”.

In the case of `CCCCC(CC)CNCC(CC)CCCC` (stereo not given), the Potency entry is “inactive”. The entry for `CCc1c2c(nc3ccc(OC(=O)N4CCC(N5CCCCC5)CC4)cc13)-c1cc3c(c(=O)n1C2)COC(=O)[C@]3(O)CC` is “inactive”; for `Cc1cc(C(=C2C=CC(=Nc3ccc(S(=O)(=O)O)cc3S(=O)(=O)O)C=C2)c2ccc(Nc3ccc(S(=O)(=O)O)cc3)cc2)ccc1N` it is “inactive”; for `CCCOC(=O)c1ccc(C(=O)OCCC)nc1` it is “inactive”.

With `c1cnc2c(n1)CCCC2`, the Potency result is “inactive”.

`CC(=O)[C@H]1CC[C@H]2[C@@H]3C=CC4=CC(=O)CC[C@@]4(C)[C@@H]3CC[C@]12C`: the Potency entry was “inactive”.

The record behind these values is PubChem BioAssay (Tox21).
